What all share (details): mRNA level, 48 h; actives raise or lower the signal
Read-out in test [1]: growth arrest and DNA damage 45 (GADD45B), GADD45B (gene 4616)
The experiment in a line: LTEA_HepaRG_GADD45B: Life Technologies and Expression Analysis (LTEA) Assay for growth arrest and DNA damage 45 (GADD45B) using HepaRG (AID 2283461). The method in brief: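 Differentiated HepaRG cells, plated 48 h then switched to serum-free induction medium, were exposed 48 h in duplicate to eight half-log concentrations from 100 uM in 0.5% DMSO; mRNA quantified by qRT-PCR, normalized to ACTB/GAPDH/POLR2A, bidirectional fit versus DMSO.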

Read-out in test [2]: ABC Transporter (ABCC3), ABCC3 (gene 8714)
The experiment in a line: LTEA_HepaRG_ABCC3: Life Technologies and Expression Analysis (LTEA) Assay for ABC Transporter (ABCC3) using HepaRG (AID 2283462). The method in brief: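 HepaRG cells in serum-free induction medium were exposed for 48 h in duplicate to 8-point half-log concentrations topping at 100 uM in 0.5% DMSO. ABCC3 mRNA was measured by qRT-PCR normalized to ACTB, GAPDH and POLR2A, with bidirectional fitting versus DMSO.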

Read-out in test [3]: ABC Transporter (ABCB11), ABCB11 (gene 8647)
Put plainly: LTEA_HepaRG_ABCB11: Life Technologies and Expression Analysis (LTEA) Assay for ABC Transporter (ABCB11) using HepaRG (AID 2283463). Summed up:
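HepaRG, 48 h exposure, 8-pt half-log CRC top 100 uM, 0.5% DMSO vehicle, duplicates. Readout: TaqMan qRT-PCR of ABCB11 mRNA, housekeeping-normalized (ACTB/GAPDH/POLR2A). Bidirectional fit vs DMSO baseline.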

Read-out in test [4]: ABC Transporter (ABCC2), ABCC2 (gene 1244)
Put plainly: LTEA_HepaRG_ABCC2: Life Technologies and Expression Analysis (LTEA) Assay for ABC Transporter (ABCC2) using HepaRG (AID 2283464). The method in brief: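 HepaRG cells were plated 48 h, switched to serum-free induction medium, then exposed in duplicate for 48 h to 8 concentrations (top 100 uM, half-log steps, 0.5% DMSO). ABCC2 mRNA was measured by qRT-PCR normalized to ACTB/GAPDH/POLR2A; bidirectional fitting versus DMSO.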

Read-out in test [5]: Broad substrate specificity ATP-binding cassette transporter ABCG2 (Homo sapiens) (UniProt Q9UNQ0)
Put plainly: LTEA_HepaRG_ABCG2: Life Technologies and Expression Analysis (LTEA) Assay for ABC Transporter (ABCG2) using HepaRG (AID 2283465). Summed up: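 HepaRG, 48 h exposure, 8-pt half-log series from 100 uM, 0.5% DMSO vehicle, duplicates. Readout: ABCG2 transcript by qRT-PCR (Fluidigm array), housekeeping-normalized; bidirectional curve fit relative to DMSO baseline.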

Read-out in test [6]: ATP-citrate lyase (ACLY), ACLY (gene 47)
Put plainly: LTEA_HepaRG_ACLY: Life Technologies and Expression Analysis (LTEA) Assay for ATP-citrate lyase (ACLY) using HepaRG (AID 2283466). Summed up: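 qRT-PCR readout of ACLY transcript after 48 h chemical treatment of HepaRG cells; expression normalized to three housekeeping genes. Eight-point half-log series, highest 100 uM, 0.5% DMSO vehicle. Gain or loss fitted against DMSO baseline.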

Read-out in test [7]: Peroxisomal acyl-coenzyme A oxidase 1 (ACOX1) gene, ACOX1 (gene 51)
Put plainly: LTEA_HepaRG_ACOX1: Life Technologies and Expression Analysis (LTEA) Assay for Peroxisomal acyl-coenzyme A oxidase 1 (ACOX1) gene using HepaRG (AID 2283467). Summed up:
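HepaRG, 48 h chemical exposure, 8-pt half-log series from 100 uM top, 0.5% DMSO vehicle, duplicates. Readout: ACOX1 mRNA by Fluidigm qRT-PCR, housekeeping-normalized; bidirectional fit vs DMSO baseline.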

Read-out in test [8]: Alkaline Phosphatase, Placental (ALPP) gene, ALPP (gene 250)
The experiment in a line: LTEA_HepaRG_ALPP: Life Technologies and Expression Analysis (LTEA) Assay for Alkaline Phosphatase, Placental (ALPP) gene using HepaRG (AID 2283468). Summed up: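 Differentiated human HepaRG cells were plated and cultured 48 h, then exposed in duplicate for 48 h in serum-free induction medium to eight half-log concentrations from 100 uM in 0.5% DMSO. ALPP mRNA was measured by TaqMan qRT-PCR, normalized to ACTB, GAPDH, POLR2A.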

Read-out in test [9]: Bcl-2 (BAX) gene, BAX (gene 581)
The experiment in a line: LTEA_HepaRG_BAX: Life Technologies and Expression Analysis (LTEA) Assay for Bcl-2 (BAX) gene using HepaRG (AID 2283470). Summed up:
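Cells were thawed, plated for 48 h, moved to serum-free induction medium and dosed for 48 h (highest concentration 100 uM, half-log steps, 0.5% DMSO). Total RNA was then analysed for BAX expression by qRT-PCR.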

Read-out in test [10]: Alpha-fetoprotein (AFP) gene, AFP (gene 174)
Put plainly: LTEA_HepaRG_AFP: Life Technologies and Expression Analysis (LTEA) Assay for Alpha-fetoprotein (AFP) gene using HepaRG (AID 2283472). The method in brief:
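Chemicals were tested on differentiated HepaRG cells for 48 hours at eight concentrations up to 100 uM, with 0.5% DMSO as vehicle. AFP expression was then quantified by qRT-PCR and analyzed for gain or loss relative to DMSO.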

Read-out in the next test: BCL2L11 (gene 10018)
The experiment in a line: LTEA_HepaRG_BCL2L11: Life Technologies and Expression Analysis (LTEA) Assay for Bcl-2 (BCL2L11) gene using HepaRG (AID 2283473). Summed up: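 Differentiated human HepaRG cells in serum-free induction medium were exposed in duplicate for 48 h to eight concentrations (top 100 uM, half-log steps, 0.5% DMSO). BCL2L11 mRNA was quantified by TaqMan qRT-PCR, normalized to ACTB/GAPDH/POLR2A, bidirectional fit versus DMSO.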

Read-out in test [11]: Apolipoprotein A-V (APOA5) gene, APOA5 (gene 116519)
The experiment in a line: LTEA_HepaRG_APOA5: Life Technologies and Expression Analysis (LTEA) Assay for Apolipoprotein A-V (APOA5) gene using HepaRG (AID 2283474). Summed up:
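Differentiated human HepaRG cells were exposed in duplicate for 48 h to eight half-log concentrations from 100 uM in 0.5% DMSO. APOA5 mRNA was quantified by TaqMan qRT-PCR, normalized to ACTB, GAPDH and POLR2A, and fitted bidirectionally against DMSO.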

Read-out in test [12]: Apoptosis regulator Bcl-2 (Homo sapiens) (UniProt P10415)
The experiment in a line: LTEA_HepaRG_BCL2: Life Technologies and Expression Analysis (LTEA) Assay for Bcl-2 gene using HepaRG (AID 2283475). The method in brief: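 Plated human HepaRG cells are exposed to test chemicals for 48 h across eight concentrations from 100 uM downward in half-log steps (0.5% DMSO). BCL2 expression is then measured by qRT-PCR with housekeeping normalisation and fitted bidirectionally against vehicle.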

Read-out in test [13]: Bcl-2 (BID) gene, BID (gene 637)
The experiment in a line: LTEA_HepaRG_BID: Life Technologies and Expression Analysis (LTEA) Assay for Bcl-2 (BID) gene using HepaRG (AID 2283476). The method in brief: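 Cells are plated, cultured 48 h, switched to serum-free induction medium, then dosed 48 h (100 uM top, half-log steps, 0.5% DMSO). RNA is isolated and BID expression read by qRT-PCR.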

Read-out in the next test: Caspase-3 (Homo sapiens) (UniProt P42574)
Put plainly: LTEA_HepaRG_CASP3: Life Technologies and Expression Analysis (LTEA) Assay for cysteine-aspartic acid protease (CASP3) using HepaRG (AID 2283477). Summed up:
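Differentiated human HepaRG cells in serum-free induction medium were exposed 48 h to 8-point half-log concentrations from 100 uM (0.5% DMSO vehicle). CASP3 mRNA was measured by qRT-PCR, normalised to ACTB, GAPDH and POLR2A, with bidirectional fitting against DMSO.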

Read-out in test [14]: Cytochrome P450 (CYP24A1), CYP24A1 (gene 1591)
Put plainly: LTEA_HepaRG_CYP24A1: Life Technologies and Expression Analysis (LTEA) Assay for Cytochrome P450 (CYP24A1) using HepaRG (AID 2283478). Summed up: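 Differentiated HepaRG cells, pre-cultured 48 h, were exposed in duplicate for 48 h in serum-free induction medium to 8 half-log concentrations (top 100 uM, 0.5% DMSO). CYP24A1 mRNA was quantified by TaqMan qRT-PCR, normalized to ACTB/GAPDH/POLR2A, fitted bidirectionally versus DMSO.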

Read-out in test [15]: Cytochrome P450 (CYP1A2), CYP1A2 (gene 1544)
The experiment in a line: LTEA_HepaRG_CYP1A2: Life Technologies and Expression Analysis (LTEA) Assay for Cytochrome P450 (CYP1A2) using HepaRG (AID 2283479). The method in brief: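 Differentiated human HepaRG cells in serum-free induction medium were exposed in duplicate for 48 h to 8-point half-log concentrations up to 100 uM in 0.5% DMSO. CYP1A2 mRNA measured by qRT-PCR, normalized to ACTB, GAPDH, POLR2A; bidirectional fit vs DMSO.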

Read-out in test [16]: cysteine-aspartic acid protease (CASP8), CASP8 (gene 841)
The experiment in a line: LTEA_HepaRG_CASP8: Life Technologies and Expression Analysis (LTEA) Assay for cysteine-aspartic acid protease (CASP8) using HepaRG (AID 2283480). Summed up: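 qRT-PCR readout of CASP8 mRNA, normalized to three housekeeping genes, after 48 h chemical exposure of HepaRG cells; 8-point half-log series, top 100 uM, 0.5% DMSO vehicle. Bidirectional curve fitting against DMSO baseline.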

The source of these data is PubChem BioAssay (EPA / NIEHS).

Each structure is given as a SMILES string. The source made the active and inactive calls. Rule for the calls: active = hit-call score of the fitted dose curve at least 0.9, where 1 is the maximum; inactive = score below 0.9.

Chain of Apoptosis regulator Bcl-2 (Homo sapiens) (P10415 whole entry, looked up): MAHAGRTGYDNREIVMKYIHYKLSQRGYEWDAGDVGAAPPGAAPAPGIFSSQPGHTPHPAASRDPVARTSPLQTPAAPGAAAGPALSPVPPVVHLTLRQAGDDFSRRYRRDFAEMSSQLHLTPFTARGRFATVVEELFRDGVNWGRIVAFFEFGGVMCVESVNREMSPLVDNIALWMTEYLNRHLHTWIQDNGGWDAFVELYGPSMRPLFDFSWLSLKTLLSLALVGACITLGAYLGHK
Chain of Caspase-3 (Homo sapiens) (P42574 whole entry, looked up): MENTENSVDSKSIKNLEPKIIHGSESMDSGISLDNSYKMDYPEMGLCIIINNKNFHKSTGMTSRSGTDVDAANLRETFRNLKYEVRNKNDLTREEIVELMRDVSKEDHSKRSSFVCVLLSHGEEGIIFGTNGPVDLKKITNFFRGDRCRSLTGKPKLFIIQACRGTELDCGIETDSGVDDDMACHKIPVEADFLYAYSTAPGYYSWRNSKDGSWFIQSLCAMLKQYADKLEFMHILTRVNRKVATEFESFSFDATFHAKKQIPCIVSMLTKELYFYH
Chain of Broad substrate specificity ATP-binding cassette transporter ABCG2 (Homo sapiens) (Q9UNQ0 whole entry, looked up): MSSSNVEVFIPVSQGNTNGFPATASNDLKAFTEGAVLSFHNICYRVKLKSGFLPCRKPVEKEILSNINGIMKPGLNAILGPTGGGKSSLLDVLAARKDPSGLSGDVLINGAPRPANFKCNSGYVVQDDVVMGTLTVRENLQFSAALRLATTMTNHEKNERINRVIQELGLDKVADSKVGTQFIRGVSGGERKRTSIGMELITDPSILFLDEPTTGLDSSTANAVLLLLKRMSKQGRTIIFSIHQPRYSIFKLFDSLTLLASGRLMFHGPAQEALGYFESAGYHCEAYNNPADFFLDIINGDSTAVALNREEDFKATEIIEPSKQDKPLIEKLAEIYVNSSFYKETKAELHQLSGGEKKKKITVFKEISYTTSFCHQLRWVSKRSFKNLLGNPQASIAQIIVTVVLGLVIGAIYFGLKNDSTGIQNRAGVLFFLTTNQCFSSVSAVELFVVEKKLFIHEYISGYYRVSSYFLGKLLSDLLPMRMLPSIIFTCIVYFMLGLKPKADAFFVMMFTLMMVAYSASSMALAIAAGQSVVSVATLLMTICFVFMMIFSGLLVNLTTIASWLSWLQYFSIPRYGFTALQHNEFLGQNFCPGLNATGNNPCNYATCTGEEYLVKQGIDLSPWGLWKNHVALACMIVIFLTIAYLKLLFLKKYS

A word on the AC50: it is the concentration at which the activity in the assay is half-maximal. As to `O=S(=O)(O)c1ccc(N=Nc2c(O)ccc3cc(S(=O)(=O)O)ccc23)cc1`, the outcome in test [1], in test [2], in test [3], in [4], in test [5] and in test [6] was inactive. The call (in test [7]; in test [8]; in test [9]; in [10]; in the test with BCL2L11 (gene 10018); in test [11]) was inactive. The compound was called inactive (in test [12]; in test [13]; with Caspase-3 (Homo sapiens); in test [14]; in test [16]). Besides, in test [15], the AC50 is 50 µM (active).
With `CC(C)C(=O)Nc1ccc([N+](=O)[O-])c(C(F)(F)F)c1`, the result (in test [1]; in [2]; in [5]; with BCL2L11 (gene 10018); in test [13]; with Caspase-3 (Homo sapiens)) was inactive. The result in [14] and in test [16] was inactive. Besides, the AC50 in test [3] is 25.3 µM (active); in test [4], 34.3 µM (active); in [6] it was 17.6 µM (active); in test [7], 72.4 µM (active); in test [8] it was 50 µM (active); in [9] it was 50 µM (active). In addition, the values for the AC50 in test [10], in test [12] and in test [15] were 58.5 µM (active), 90.3 µM (active) and 14.9 µM (active), respectively.
Consider `O=C(O)c1cccc(C[C@@H]2COc3ccc(OCc4nc5cc(F)ccc5s4)cc3[C@@H]2O)c1`, for which the compound was called inactive in [1], in test [4], in test [5], in test [6], in test [7] and in [9]. Moreover, the call (with BCL2L11 (gene 10018); in [12]; in test [13]; with Caspase-3 (Homo sapiens); in test [14]; in test [15]) was inactive. Also, the compound was classed as inactive in test [16]. In addition, the AC50 was 79.3 µM (active) in test [2]; 79.3 µM (active) in test [3]; 80 µM (active) in test [8]; 68.7 µM (active) in test [10]; 81.1 µM (active) in test [11].
